High-throughput results: PubChem BioAssay, National Center for Advancing Translational Sciences (NCATS)
Many of the other results were omitted from the sample, so hits are more common in it than they were.
DT40 TDP1 CPT – growth inhibition of DT40 Tdp1-/-;hTDP1 cells with camptothecin (screen for TDP1 inhibitors); chicken DT40 Tdp1-/-;hTDP1 cells + 20 nM CPT, ATP luminescence, 48 h; AID 686979; actives 12% (n = 420,000); Potency, µM (titrated, usually from 46.2 µM), actives largely listed as inhibitors; further: nearly all actives have a fitted effect of over 55% in size
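Chicken DT40 Tdp1-/- cells complemented with human TDP1, 400 cells/well, exposed to compounds plus 20 nM camptothecin for at least 48 h at 37 C; viability read as ATP content by CellTiter-Glo luminescence.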
ALOX12 inh – inhibitors of human 12S-lipoxygenase ALOX12 | P18054 | purified 12hLO, xylenol orange hydroperoxide absorbance | Potency, µM (highest dose often 108 µM), usual class: inhibitors | actives 1.1% (n = 580,000)
Target sequence (P18054 whole entry, looked up): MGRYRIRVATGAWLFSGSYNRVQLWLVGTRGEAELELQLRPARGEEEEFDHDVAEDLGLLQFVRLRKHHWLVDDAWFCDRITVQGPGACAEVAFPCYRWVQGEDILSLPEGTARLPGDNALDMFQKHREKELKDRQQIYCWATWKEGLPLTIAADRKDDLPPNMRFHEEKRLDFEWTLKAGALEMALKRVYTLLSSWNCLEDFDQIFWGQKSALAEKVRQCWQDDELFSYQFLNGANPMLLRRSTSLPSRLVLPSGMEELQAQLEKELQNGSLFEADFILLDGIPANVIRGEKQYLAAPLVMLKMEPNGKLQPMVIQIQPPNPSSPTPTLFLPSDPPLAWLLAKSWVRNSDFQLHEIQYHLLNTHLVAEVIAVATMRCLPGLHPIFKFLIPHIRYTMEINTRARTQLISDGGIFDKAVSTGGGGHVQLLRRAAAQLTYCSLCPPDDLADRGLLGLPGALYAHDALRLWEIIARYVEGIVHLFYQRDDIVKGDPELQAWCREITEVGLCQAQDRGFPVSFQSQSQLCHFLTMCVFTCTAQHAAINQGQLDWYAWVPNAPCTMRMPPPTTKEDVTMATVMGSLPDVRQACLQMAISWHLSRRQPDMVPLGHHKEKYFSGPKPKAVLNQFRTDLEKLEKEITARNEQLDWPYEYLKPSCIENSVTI
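Hydroperoxide product was detected by ferrous iron/xylenol orange as the 573 to 405 nm absorbance ratio. Arachidonic acid at 40 uM (final) was turned over for 30 min at room temperature by 150 nM human 12hLO, pH 7.0 Hepes buffer, after 15 min compound preincubation.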
HT1080NT lethal – kills 2HG-producing HT-1080-NT fibrosarcoma cells. Potency, µM (top dose mostly 46.1 µM), hits mostly cytotoxic. AID 686970. actives 1.6% (n = 360,000). HT-1080-NT fibrosarcoma viability, CellTiter-Glo ATP luminescence, 48 h;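 further: NT is the 2HG producing partner of a matched IDH1 knockdown line; nearly all actives have a fitted effect of over 55% in size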
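HT-1080-NT; 750 cells/well; 5% FBS RPMI; 48 h compound, 37 degrees C; CellTiter-Glo luminescence; curve fitting and curve-class assignment.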
HT1080 IDH1KD tx – toxicity to HT-1080 IDH1 knockdown cells (counter line). AID 686971. Potency, µM (series often up to 46.1 µM), most hits filed as cytotoxic. actives 2% (n = 360,000). HT-1080 IDH1 knockdown viability, ATP luminescence, 48 h
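After a 2 h attachment period, IDH1KD HT-1080 cells took pin-transferred compound for 48 h at 37 °C; ATP-based luminescence after 10 min room-temperature reagent incubation reported viability.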
IL-1B inflam inh – blocks inflammasome-driven IL-1 beta release; THP-1 LPS/ATP IL-1B secretion, AlphaLISA, 16 h; stronger effect = lower value; activity change, % at 57.5 µM; actives 4.7% (n = 360,000); AID 743279; in the data active means activity change below about -50%; inconclusive means mostly about -30% to -49%
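THP-1 cells pretreated 1 hr with compounds (up to 57.5 uM final), then stimulated with LPS (250 ng/mL final) plus ATP (1.25 mM final); secreted IL-1B measured by AlphaLISA after 16 hr, decreased signal indicating inhibition.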
DT40 TDP1 no CPT – qHTS for Inhibitors of human tyrosyl-DNA phosphodiesterase 1 (TDP1): qHTS in cells in absence of CPT; DT40 Tdp1-/- hTDP1 cells, no CPT, ATP luminescence, 48 h; Potency, µM (top dose mostly 46.2 µM), most hits filed as inhibitors; actives 15% (n = 420,000); further: nearly all actives have a fitted effect of over 55% in size
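DT40 Tdp1-/-;hTDP1 cells, no CPT (DMSO vehicle only), 400 cells/well; compounds pin-transferred; ≥48 hr, 37 °C; CellTiter-Glo 30 min RT dark, luminescence read.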
Large screens that a line does not name were inactive. Unless noted, the call rests on the fitted dose curve; in most records, active means well fitted curve in the direction sought with a large enough effect; inconclusive means small, poorly fitted or top-dose-only effect, or another doubt; inactive means no such curve, though single readings can be large; an effect the other way counts as inactive or inconclusive.

Cc1cc2nc(C(=O)Nc3ccc(Br)cc3)c(N3CCOCC3)nc2cc1C	none (no result: DT40 TDP1 CPT, HT1080NT lethal, HT1080 IDH1KD tx, IL-1B inflam inh, DT40 TDP1 no CPT)
COc1ccc(/C=N/N(C(C)=O)c2nc(-c3ccc(C)cc3)cs2)cc1	IL-1B inflam inh inconclusive, DT40 TDP1 no CPT 13µM
N#Cc1c(SCC(=O)N2CCOCC2)nc(N2CCCC2)c2c1CCCC2	none (no result: DT40 TDP1 CPT, HT1080NT lethal, HT1080 IDH1KD tx, IL-1B inflam inh, DT40 TDP1 no CPT)
NC(=O)C1CCCN(CCc2ccccc2)C1 (configuration not stated)	none
C#CCOc1c(Cl)cc(/C=C2/C(=O)ON=C2C)cc1OC	DT40 TDP1 CPT inconclusive, ALOX12 inh 28µM, DT40 TDP1 no CPT inconclusive
NC(N)=NCCCS(=O)(=O)Nc1ccc(Nc2c3ccccc3nc3cc([N+](=O)[O-])ccc23)cc1	DT40 TDP1 CPT 9.2µM, ALOX12 inh inconclusive, DT40 TDP1 no CPT 16.4µM
CCN(CC)c1nc(C)nc2c1cnn2CCc1ccccc1	DT40 TDP1 CPT inconclusive, ALOX12 inh inconclusive, IL-1B inflam inh inconclusive, DT40 TDP1 no CPT 15µM
CCOC(=O)CSC1=NC(=O)/C(=C/c2ccc(OC)cc2)S1	DT40 TDP1 CPT 1.46µM, HT1080NT lethal inconclusive, HT1080 IDH1KD tx inconclusive, IL-1B inflam inh -85.7, DT40 TDP1 no CPT 1.3µM (no result: ALOX12 inh)
O=C(Cn1c(=O)oc2ccccc21)Nc1cccc(Cl)c1	DT40 TDP1 CPT inconclusive, DT40 TDP1 no CPT inconclusive
C=C(c1nc2ccccc2s1)C1Cc2cccc3c2N(CCC3)C1 (configuration not stated)	DT40 TDP1 CPT 0.089µM, DT40 TDP1 no CPT 0.089µM (no result: ALOX12 inh, HT1080NT lethal, HT1080 IDH1KD tx, IL-1B inflam inh)
CN1C/C(=C/c2ccsc2)C(=O)/C(=C/c2ccsc2)C1	DT40 TDP1 CPT 10.3µM, HT1080NT lethal inconclusive, HT1080 IDH1KD tx inconclusive, IL-1B inflam inh -94.0, DT40 TDP1 no CPT 13µM
Cc1ccc(CN2CC(C(=O)NC3CCCC(C)C3C)CC2=O)cc1 (configuration not stated)	DT40 TDP1 CPT 18.4µM, DT40 TDP1 no CPT inconclusive
COc1ccc(S(=O)(=O)N(C)c2ccc(C(=O)N3CCCCC3)cc2)cc1OC	DT40 TDP1 CPT 7.3µM, DT40 TDP1 no CPT 21µM
O=C(/C=C/c1ccccc1Cl)Nc1cccc(O)c1	DT40 TDP1 CPT inconclusive, DT40 TDP1 no CPT inconclusive
O=C(/C=C/c1ccc(OC(F)F)cc1)OCC(=O)N1CCN(C(=O)c2ccco2)CC1	DT40 TDP1 CPT inconclusive, DT40 TDP1 no CPT inconclusive
C=CCn1c(=O)[nH]c2cc(C(=O)N3CCN(c4cc(C)ccc4C)CC3)ccc2c1=O	DT40 TDP1 CPT inconclusive, DT40 TDP1 no CPT inconclusive
CNC(=O)c1ccc(-c2nc(CN3CCN(C(=O)Nc4ccc(C)cc4Cl)CC3)c(C)o2)cc1	none (no result: DT40 TDP1 CPT, HT1080NT lethal, HT1080 IDH1KD tx, IL-1B inflam inh, DT40 TDP1 no CPT)
Cc1cccc(C(=O)N2CCC3(CC2)CC(c2ccccc2)C(=O)N3)c1 (configuration not stated)	none (no result: DT40 TDP1 CPT, HT1080NT lethal, HT1080 IDH1KD tx, IL-1B inflam inh, DT40 TDP1 no CPT)
C(=C\c1cccs1)/c1ccc2ccccc2n1	none (no result: DT40 TDP1 CPT, HT1080NT lethal, HT1080 IDH1KD tx, IL-1B inflam inh, DT40 TDP1 no CPT)
C[C@@H]1[C@H]2[C@@H](O[C@@H]3O[C@H](CO)[C@@H](O)[C@H](O)[C@H]3O)OC=C(C(=O)O)[C@H]2C[C@@H]1O	DT40 TDP1 CPT 7.3µM, HT1080NT lethal inconclusive, DT40 TDP1 no CPT 7.3µM
CCn1cc(C(=O)OCC(=O)Nc2ccccc2OC(F)F)c(=O)c2ccc(C)nc21	DT40 TDP1 no CPT inconclusive
Cc1ccc(-c2cc(-c3ccc(F)cc3)n[nH]2)c(O)c1	DT40 TDP1 CPT inconclusive, HT1080NT lethal 26µM, HT1080 IDH1KD tx 18µM, IL-1B inflam inh -61, DT40 TDP1 no CPT inconclusive
CCOc1ccc(NS(=O)(=O)c2ccc(C(=O)N(C)CC(=O)Nc3ccc(OC)cc3)cc2)cc1	DT40 TDP1 CPT 13µM, DT40 TDP1 no CPT inconclusive
CN(CC(=O)NC(C)(C)C)C(=O)c1cc2ccc(Br)cc2[nH]1	none (no result: DT40 TDP1 CPT, HT1080NT lethal, HT1080 IDH1KD tx, IL-1B inflam inh, DT40 TDP1 no CPT)
COc1ccc(-c2cc(C(=O)OCC(=O)N3CCOCC3)c3ccccc3n2)cc1	IL-1B inflam inh -54, DT40 TDP1 no CPT inconclusive
Cc1[nH]c2ccccc2c1C1=CC(=O)C=CC1=O	DT40 TDP1 CPT 1.6µM, ALOX12 inh inconclusive, HT1080 IDH1KD tx 21µM, IL-1B inflam inh -101, DT40 TDP1 no CPT 1.8µM
CCN(C(C)=O)C1CCN(Cc2nc(-c3cccc(Cl)c3)oc2C)C1 (configuration not stated)	none (no result: DT40 TDP1 CPT, HT1080NT lethal, HT1080 IDH1KD tx, IL-1B inflam inh, DT40 TDP1 no CPT)
CCOc1ccc(NC(=O)N2CCc3cc(OC)c(OC)cc3C2CNC(=O)NC(C)(C)C)cc1 (configuration not stated)	none (no result: DT40 TDP1 CPT, HT1080NT lethal, HT1080 IDH1KD tx, IL-1B inflam inh, DT40 TDP1 no CPT)
